Bioassay records as filed in PubChem.
KCNH2 3.1 inh: blocks the human KCNH2 3.1 channel isoform | U2OS KCNH2 3.1, thallium flux FluxOr; hits give low values | activity change, % (tested at about 1.8 µM) | actives 0.95% (n = 340,000);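 active = maximum activity change below -70%; inconclusive = maximum activity change from -70% to -50%; inactive = maximum activity change above -50%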;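 note: thallium influx rate constant from kinetic fluorescence after stimulation buffer; % is set by controls: 0 for no effect and ±100 for the full control effect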
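Normalized rate constant (relative to positive and negative DMSO controls) derived from a 2 min kinetic fluorescence read after stimulation; U2OS cells expressing the 3.1 isoform via virus at 1.77 x 10^8 /mL.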
KB-3-1 tox: kills parental KB-3-1 adenocarcinoma cells; KB-3-1 viability, CellTiter-Glo ATP luminescence, 72 h; Potency, µM (series often up to 46.1 µM), hits mostly cytotoxic; actives 1.4% (n = 400,000); AID 1347075; note: potency is the fitted concentration of half-maximal effect; % is set by controls: 0 for no effect and ±100 for the full control effect; nearly all actives have a fitted effect of over 60% in size
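Multi-concentration cytotoxicity screen in KB-3-1 cells grown in DMEM lacking phenol red with 10% FBS. After 72 h at 37 °C with compound, ATP-dependent luminescence was recorded.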
KB-V1 MDR tox: kills drug-selected multidrug resistant KB-V1 cells; Potency, µM (doses to about 46.1 µM), usual class: cytotoxic; actives 3.4% (n = 400,000); KB-V1 MDR cells viability, CellTiter-Glo, 72 h; AID 1347076; note: potency is the fitted concentration of half-maximal effect; % is set by controls: 0 for no effect and ±100 for the full control effect; nearly all actives have a fitted effect of over 60% in size
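KB-V1 cells (P-gp-expressing MDR subline of KB-3-1) in phenol-red-free DMEM with 10% FBS were exposed to library compounds over a concentration series for 72 h at 37 degrees C. Viability read by CellTiter-Glo luminescence; concentration-effect curves fitted after normalization.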
SW480 rereplic: induces DNA re-replication in SW480 colon adenocarcinoma cells; AID 624297; SW480 DNA re-replication, Hoechst DNA content imaging, 48 h; actives 1.8% (n = 340,000); Potency, µM (doses to about 46.1 µM), inactives show at the top dose re-replication activation, actives largely listed as activators; note: potency is the fitted concentration of half-maximal effect; % of control where 0% means no effect; nearly all actives have a fitted effect of over 55% in size
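SW480 cells exposed to compounds for 48 hr at 37 C, 5% CO2, then Hoechst-stained 40 min. Nuclear DNA content imaged by fluorescence scanning (405 nm excitation, 500-530 nm emission); re-replication scored as increased high-intensity nuclei.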
hERG WT inh: inhibitors of human wildtype KCNH2 potassium channel; Q12809; U2OS, BacMam KCNH2, thallium flux FluxOr; hits give low values; activity change, % at 1.84 µM; actives 0.37% (n = 340,000);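 active = maximum activity change below -70%; inconclusive = maximum activity change between -70% and -50%; inactive = maximum activity change above -50%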; note: % is set by controls: 0 for no effect and ±100 for the full control effect
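U2OS cells were transduced with wild-type KCNH2 virus (2.03 x 10^8 / mL) for 4 h at room temperature, then cultured overnight at 37 C. Thallium flux was read with FluxOr dye. Rate constants were normalized to DMSO controls.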
MCF10A rerep: inducers of DNA re-replication in MCF 10A breast cells; MCF 10A DNA re-replication, Hoechst nuclear intensity, 48 h; actives 2.9% (n = 350,000); Potency, µM (top dose mostly 46.1 µM), for the others: at the top dose activity, positive = re-replication, usual class: activators; note: potency is the fitted concentration of half-maximal effect; % of control where 0% means no effect; nearly all actives have a fitted effect of over 50% in size
Active calls of the source: *; i = inactive; ? = inconclusive; / = not tested or not shown; [ ] = another dose, or the depositor's remark. A selection: hits, their analogues and other compounds. The true share with any hit is near 7.6%. Unless noted, calls come from the whole dose curve; as a rule, active = well fitted curve in the direction sought with a large enough effect; inconclusive = small, poorly fitted or top-dose-only effect, or another doubt; inactive = no such curve, though single readings can be large; an effect the other way counts as inactive or inconclusive.

SMILES | KCNH2 3.1 inh | KB-3-1 tox | KB-V1 MDR tox | SW480 rereplic | hERG WT inh | MCF10A rerep
COc1ccccc1N1C(=O)c2cccc3c(N(C)CCO)ccc(c23)C1=O | 9 | i | i | -5%[1.84 µM] | 4 | -3%
COc1cc(C(=O)Oc2ccccc2/C=N/NC(=O)c2ccc(Cl)cc2)cc(OC)c1OC | 9 | 5.2µM* | ? | ? | -2 | ?
COCCCNC(=S)N1CCN(c2nc3ccccc3s2)CC1 | 7 | ? | 15µM* | 0% | -2 | 3%
COc1ccc2c(C(=O)CCl)c[nH]c2c1 | 2 | ? | i | ? | 8 | ?
COc1ccccc1N1CCN(c2ccc3ccccc3n2)CC1 | -21 | i | ? | -22% | -1 | 17%
Cc1nn(Cc2ccccc2)c2c1C(c1cccc(Cl)c1)C(C#N)=C(N)O2 (centres undefined) | -8 | i | ? | ? | 3 | ?
CCOc1ccc(NS(=O)(=O)c2ccc(NS(C)(=O)=O)cc2)cc1 | -21 | i | ? | 0% | 0 | -5%
N#Cc1ccccc1OCCN1C(=O)c2ccccc2C1=O | 8 | i | i | -10% | -3 | 12µM*
O=C(Nc1nccs1)c1ccc(Br)cc1 | -2 | i | i | 15µM* | -3 | -2%
O=C(NC12CC3CC(CC(C3)C1)C2)c1ccc(-c2ccc(Br)cc2)o1 | 5 | i | ? | ? | 4 | 21µM*
COc1ccc(NC(=O)c2ccco2)cc1NC(=O)COc1ccc(C)cc1C | / | i | i | / | / | /
O=[N+]([O-])c1cc(S(=O)(=O)Oc2ccccc2)ccc1Cl | -18 | ? | ? | 3.3µM* | -4 | ?
Cc1ccc(C(=O)Nc2nc3c(s2)CCCC3)o1 | -3 | ? | 12µM* | -5% | -5 | 3%
O=C(Nc1cccc(Nc2ccccc2)c1)c1cnn2c1NC(=C1CC1)C=C2C(F)F | / | i | i | / | / | /
COc1ccccc1CCNC(=O)C(=O)NCC1CCCN1S(=O)(=O)c1ccccc1 (centres undefined) | 9 | i | 21µM* | ? | 2 | ?
N#C/C(=C/c1ccc(N2CCCCC2)o1)c1cccc(F)c1 | 1 | i | i | 8.2µM* | -17 | 7.3µM*
Cc1ccc(C(=O)CSc2nnc(CNc3ccc(C)cc3C)n2Cc2ccco2)cc1 | -42 | ? | ? | 12% | -8 | ?
O=C(NCC1CC1)C1Cc2c(-c3ccc(Cl)cc3)ccnc2O1 (centres undefined) | / | i | ? | / | / | /
CCCOc1ccc2cc(C(=O)NCc3ccccc3)c(=O)oc2c1 | 12 | i | i | 5% | -4 | 23µM*
C=CC(=O)N1CCC[C@@H](n2nc(-c3ccc(Oc4ccccc4)cc3)c3c(N)ncnc32)C1 | / | ? | 22µM* | / | / | /
CCOC(=O)N1CCN(C(=O)c2ccccc2-c2ccccc2)CC1 | -7 | 4.6µM* | 4.6µM* | 10µM* | -16 | 8.2µM*
COc1ccc(-c2cc(C(=O)NCC3CCCO3)c3ccccc3n2)cc1 (centres undefined) | -6 | i | i | -10% | 6 | -15%
OCCN1CCN(c2ncnc3c2ncn3[C@H]2CN(Cc3ccc4c(c3)OCO4)C[C@@H](CO)O2)CC1 | / | i | i | / | / | /
Cc1ccc(-c2cnn3c(N4CCOCC4)cc(C)nc23)cc1 | -7 | i | i | -1% | -6 | -4%
C=C1CCN([C@@H](CC(C)C)C(=O)NCCC(C)C)S(=O)(=O)c2ccccc21 | -75* | i | i | ? | -2 | 7%
